Results filed as inconclusive are left out. Active and inactive are the calls of the source. Unless noted, calls follow the shape of the dose curve; as a rule, active = well fitted curve in the direction sought with a large enough effect in the repeat runs; inconclusive = weak or mixed curves; inactive = no such curve, though single readings can be large; an effect the other way counts as inactive or inconclusive.
Columns and labels:
[1] = qHTS assay for small molecule agonists of the p53 signaling pathway (AID 651631; calls by dose curve; also: nearly all actives have a fitted effect of over 15% in size)
How it was run: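 Fluorescence intensity from cleaved LiveBLAzer B/G substrate (2 h, room temperature) served as the signal. Beforehand, HCT-116 reporter cells bearing p53 response elements were treated 16 h at 37 °C with DMSO-dissolved compounds.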

[2] = qHTS assay for small molecules that induce genotoxicity in human embryonic kidney cells expressing luciferase-tagged ATAD5 (AID 651632); also: nearly all actives have a fitted effect of over 15% in size
How it was run: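 HEK293T cells carrying a luciferase reporter tagged to ATAD5 were exposed to compound or DMSO vehicle for 16 hr at 37C, 5% CO2. Amplite was added, and after 30 min at room temperature luciferase activity was read as a marker of ATAD5 induction.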

[3] = qHTS assay for small molecule agonists of the p53 signaling pathway - cell viability (AID 651633; calls by dose curve;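 also: p53RE-bla HCT reporter cells with a stable beta-lactamase p53 reporter; series mostly up to about 83 µM; nearly all actives have a fitted effect of over 30% in size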)
How it was run: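 Viability counter-read: CellTiter-Glo luminescence (30 min, room temperature) in the same p53RE-bla plates. These plates had been exposed to compounds for 16 h at 37 C.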

[4] = qHTS assay for small molecules that induce genotoxicity in human embryonic kidney cells expressing luciferase-tagged ATAD5 - cell viability (AID 651634; calls by dose curve; also: nearly all actives have a fitted effect of over 25% in size)
How it was run: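 HEK293T cells expressing luciferase-tagged ATAD5 were exposed to compound or DMSO for 15.5 hr at 37C, 5% CO2. Viability was then read as live-cell protease activity by CellTiter-Fluor fluorescence after 30 min at 37C.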

[5] = qHTS assay to test for compound auto fluorescence at 590 nm (red) in HepG2 cells (AID 720674)
How it was run: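 We screened compounds on adherent HepG2 cells, incubating them for an hour at 37 C in 5% CO2 before reading emission at 590 nm under 540 nm excitation; values reflect equivalence to Rose Bengal sodium fluorescence.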

[6] = qHTS assay to test for compound auto fluorescence at 535 nm (green) in HepG2 cells (AID 720675)
[7] = qHTS assay to test for compound auto fluorescence at 460 nm (blue) in HEK293 cells (AID 720678)
How it was run: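 Blue read-out at excitation 405 nm and emission 460 nm follows overnight compound exposure of HEK293 cells at 37C in 5% CO2. Activity is given as auto fluorescence equivalency to triamterene.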

[8] = qHTS assay to test for compound auto fluorescence at 590 nm (red) in HEK293 cells (AID 720679)
How it was run: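 Red channel, Ex/Em 540/590nm; signal expressed as equivalency to Rose Bengal sodium. HEK293, 2,000 cells/well, 10% dialyzed FBS; 23 nL compound pinned after 4-5 hr attachment; overnight 37C/5% CO2 before reading.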

[9] = qHTS assay for small molecule disruptors of the mitochondrial membrane potential (AID 720635); also: potency is read from the fitted curve at half-maximal effect
How it was run: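 Mitochondrial membrane potential tracked with Mito-MPS dye, red aggregates (ex 540/em 590 nm) against green monomers (ex 490/em 535 nm). Compound treatment 1 hr at 37C, dye 30 min in HepG2.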

[10] = qHTS assay for small molecule disruptors of the mitochondrial membrane potential - cell viability (AID 720634; calls by dose curve;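 also: human HepG2 liver cancer cells; series mostly up to about 83 µM; nearly all actives have a fitted effect of over 20% in size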)
How it was run: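 HepG2 cells seeded overnight at 37 C, then exposed to compound or DMSO for 1 hr at 37 C, 5% CO2. m-MPI dye added, then CellTiter-Glo for 30 min at room temperature; viability read as ATP luminescence.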

Measured: Potency

CCNP(=S)(OC)O/C(C)=C/C(=O)OC(C)C (stereo not given)
not listed: [9] | [10]
inactive: all other assays above

CCOC(=O)Nc1cccc(OC(=O)Nc2ccccc2)c1
active: [9] 9.69 µM
not listed: [10]
inactive: all other assays above

C#CCOC(=O)/C=C(C)/C=C/CC(C)CCCC(C)C (stereo not given)
not listed: [9] | [10]
inactive: all other assays above

[O-][Br+2]([O-])O
not listed: [4] | [9] | [10]
inactive: all other assays above

Oc1ccc2c3c1O[C@H]1[C@@H](O)C=C[C@H]4[C@@H](C2)NCC[C@@]341
not listed: [5] | [9] | [10]
inactive: all other assays above

CCOC(=O)CC(SP(=S)(OC)OC)C(=O)OCC (stereo not given)
not listed: [2]
inactive: all other assays above

CNC(=O)NC(O)C(Cl)(Cl)Cl (stereo not given)
not listed: [8] | [9] | [10]
inactive: all other assays above

CCCCCCCCSC(=O)Oc1cc(Cl)nnc1-c1ccccc1
active: [9] 30.6 µM
not listed: [10]
inactive: all other assays above

O=C(Cl)OCc1ccccc1
not listed: [2]
inactive: all other assays above

N#CC(Br)(Br)C(N)=O
not listed: [9] | [10]
inactive: all other assays above

S=C=S
not listed: [2] | [8]
inactive: all other assays above

CCOP(=S)(OCC)Oc1ccc(Cl)cc1Cl
not listed: [8] | [9] | [10]
inactive: all other assays above

CC(C)[C@]12CC(=O)[C@H](C)[C@H]1C2
not listed: [1]
inactive: all other assays above
